This passage reports inhibition results from PubChem BioAssay AID2073 (Sanford-Burnham Center for Chemical Genomics, 2009).

This experiment deals with Voltage-dependent N-type calcium channel subunit alpha-1B (Homo sapiens) (UniProt Q00975). As to the kind of experiment: inhibitors of Mint1-CaV2.2 protein interaction, biochemical, HTRF (AID 2073). The note with it: at 20 µM, stronger effect = higher value. For orientation: Time-resolved FRET reads energy transfer from a long-lived donor to a nearby acceptor.
Where [1] appears, read: measured here: average of repeat tests.

Among all 290,000 compounds or so, about 570 (0.2%) were called active. Another 1% or so got no clear call; they are omitted. Rule as the data show it: active = inhibition mostly above about 51% (no sharp cut-off); inconclusive = no clear call, values can overlap the other calls; inactive = mostly below about 53%. Only a selection was taken, and actives are over-represented in it overall.

Chain of Voltage-dependent N-type calcium channel subunit alpha-1B (Homo sapiens) (Q00975 whole entry, looked up): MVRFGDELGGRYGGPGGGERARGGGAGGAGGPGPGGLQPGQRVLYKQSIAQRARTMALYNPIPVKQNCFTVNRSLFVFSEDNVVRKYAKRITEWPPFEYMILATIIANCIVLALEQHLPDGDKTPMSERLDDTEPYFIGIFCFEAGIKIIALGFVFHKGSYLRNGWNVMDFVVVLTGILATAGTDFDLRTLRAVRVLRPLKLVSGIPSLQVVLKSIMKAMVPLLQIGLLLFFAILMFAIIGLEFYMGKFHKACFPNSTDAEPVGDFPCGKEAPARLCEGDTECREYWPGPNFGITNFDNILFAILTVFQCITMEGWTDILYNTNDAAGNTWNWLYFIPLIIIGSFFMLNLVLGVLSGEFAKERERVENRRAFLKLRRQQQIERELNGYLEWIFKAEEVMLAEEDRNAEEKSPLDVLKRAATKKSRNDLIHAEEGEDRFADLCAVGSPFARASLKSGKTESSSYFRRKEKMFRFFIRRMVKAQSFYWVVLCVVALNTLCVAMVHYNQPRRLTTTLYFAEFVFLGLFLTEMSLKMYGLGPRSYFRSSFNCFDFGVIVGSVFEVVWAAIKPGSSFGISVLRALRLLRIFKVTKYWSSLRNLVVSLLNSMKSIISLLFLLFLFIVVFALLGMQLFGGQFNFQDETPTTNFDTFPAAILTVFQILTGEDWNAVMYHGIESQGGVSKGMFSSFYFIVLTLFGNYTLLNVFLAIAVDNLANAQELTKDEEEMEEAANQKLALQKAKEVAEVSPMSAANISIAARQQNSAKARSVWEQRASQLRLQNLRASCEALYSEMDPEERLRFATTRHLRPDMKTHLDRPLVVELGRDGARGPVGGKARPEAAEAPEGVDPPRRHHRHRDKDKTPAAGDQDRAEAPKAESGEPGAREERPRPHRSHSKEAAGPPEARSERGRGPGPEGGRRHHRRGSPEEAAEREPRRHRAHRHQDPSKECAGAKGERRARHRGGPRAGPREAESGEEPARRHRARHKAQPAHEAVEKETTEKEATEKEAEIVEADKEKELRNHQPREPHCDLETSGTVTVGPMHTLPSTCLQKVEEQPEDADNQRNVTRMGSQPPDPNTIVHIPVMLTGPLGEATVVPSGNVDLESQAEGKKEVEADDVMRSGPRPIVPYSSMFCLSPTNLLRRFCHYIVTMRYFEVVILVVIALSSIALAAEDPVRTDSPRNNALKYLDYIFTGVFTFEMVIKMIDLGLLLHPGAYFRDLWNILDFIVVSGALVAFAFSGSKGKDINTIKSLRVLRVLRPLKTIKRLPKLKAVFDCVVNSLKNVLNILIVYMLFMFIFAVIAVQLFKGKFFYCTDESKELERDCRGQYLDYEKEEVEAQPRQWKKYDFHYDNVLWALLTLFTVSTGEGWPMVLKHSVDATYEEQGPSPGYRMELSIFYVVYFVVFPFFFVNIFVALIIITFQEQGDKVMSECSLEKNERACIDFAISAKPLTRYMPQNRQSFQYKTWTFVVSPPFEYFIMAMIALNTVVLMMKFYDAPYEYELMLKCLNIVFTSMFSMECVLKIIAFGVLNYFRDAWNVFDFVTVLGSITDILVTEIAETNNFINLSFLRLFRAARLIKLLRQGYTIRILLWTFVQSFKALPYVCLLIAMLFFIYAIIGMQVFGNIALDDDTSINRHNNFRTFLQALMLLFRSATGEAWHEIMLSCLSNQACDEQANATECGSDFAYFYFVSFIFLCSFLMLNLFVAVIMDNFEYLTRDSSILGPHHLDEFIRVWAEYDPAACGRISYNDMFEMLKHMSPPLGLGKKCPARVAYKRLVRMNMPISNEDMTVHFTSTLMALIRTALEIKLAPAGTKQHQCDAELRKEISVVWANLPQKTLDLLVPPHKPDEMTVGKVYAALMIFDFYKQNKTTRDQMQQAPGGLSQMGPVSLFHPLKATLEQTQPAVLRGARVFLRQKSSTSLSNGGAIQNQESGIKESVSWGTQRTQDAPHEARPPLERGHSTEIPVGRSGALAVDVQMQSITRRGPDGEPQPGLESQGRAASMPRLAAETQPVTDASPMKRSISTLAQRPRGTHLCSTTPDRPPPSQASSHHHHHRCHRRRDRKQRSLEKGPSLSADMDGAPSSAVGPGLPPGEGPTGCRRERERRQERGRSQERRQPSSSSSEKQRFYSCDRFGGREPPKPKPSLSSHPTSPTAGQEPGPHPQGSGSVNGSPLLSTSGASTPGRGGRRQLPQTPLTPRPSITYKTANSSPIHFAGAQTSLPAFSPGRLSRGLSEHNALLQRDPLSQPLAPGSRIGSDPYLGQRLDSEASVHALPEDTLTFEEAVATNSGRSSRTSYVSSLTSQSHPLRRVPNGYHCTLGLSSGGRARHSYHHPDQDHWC

Take `CCCN1C(=O)/C(=C\C=C2/Sc3ccccc3N2CCO)SC1=S`: the inhibition is 26.3% (inactive). As for `COc1cc(/C=C(\C#N)c2nc3ccccc3s2)cc([N+](=O)[O-])c1O`, the inhibition was 40.5% (inactive). For `COc1ccc(/C=C2\SC(=S)N(CCC(=O)NCCCN3CCOCC3)C2=O)cc1`, the inhibition is -10.7% (inactive). Consider `COc1ccc(-c2cc(-c3ccco3)[nH]c(=O)c2C#N)cc1OC`, for which the inhibition was 0.3% (inactive).

Take `O=C(Nc1nc(-c2ccco2)c(-c2ccco2)s1)C1CC(=O)N(c2ccc3c(c2)OCCO3)C1` (stereo unspecified): the inhibition is 66.7% (active). As for `CCOC(=O)C1=C(Cc2ccc(Cl)cc2)C(=O)c2ccccc2C1=O`, the inhibition is 66.8% (inactive). Further, the inhibition under setting [1] came to 19.3%. In the case of `CN(C)C(=O)c1ccc(NC(=O)CSc2nc3ccccc3[nH]2)cc1`, the inhibition was -1.1% (inactive).

For `O=C(O)Cn1nnnc1-c1ccc(F)cc1`, the inhibition is 0% (inactive). As for `COc1ccc2[nH]c(=O)c(CN(Cc3nnnn3Cc3ccco3)C3CCCCC3)cc2c1`, the inhibition was 1.1% (inactive). `COc1cc(CNCCO)cc(Br)c1OCc1cccs1`: the inhibition is -3.4% (inactive). Consider `N#CC(C#N)=c1ccc2c(c1)N1C3=C(CCCC3)CC3CCCCC31N=2` (stereo unspecified), for which the inhibition was -36.3% (inactive). On to `CCn1c(SCC(=O)NC2CCCCC2)nnc1C(C)NC(=O)c1ccccc1F` (stereo unspecified), for which the inhibition is 8.6% (inactive). With `Nc1cccc2c(=O)c3ccccc3[nH]c12`, the inhibition was 41.4% (inactive). Still for that read-out and setting: the value for `CCCCCCC(=O)N(O)C1CC(=O)N(c2ccc(C)cc2)C1=O` (stereo unspecified) was 12.5% (inactive). Regarding `CC1(C)CC2CC(C)(CN2C(=S)Nc2ccccc2)C1` (stereo unspecified), the inhibition was 12.7% (inactive).

In the case of `COc1ccc(C(=O)NCCCOc2cccc(NC(C)=O)c2)cc1`, the inhibition is 21.8% (inactive).

Consider `COc1ccc2[nH]c(=O)c(CN(Cc3ccco3)C(c3nnnn3Cc3ccccc3)C(C)C)cc2c1` (stereo unspecified), for which the inhibition is 12.1% (inactive). For the molecule `COCCOC(=O)c1c(C)n(C)c2ccc(OC(=O)c3ccccc3F)cc12`, the inhibition was -3.1% (inactive).

In the case of `COc1cc(OC)c(C2C(C#N)=C(C)NC(C)=C2C#N)c(C(=O)O)c1`, the inhibition was -3.5% (inactive). As to `O=C1CCCC(=NCc2ccco2)C1`, the inhibition is -7.5% (inactive). On to `COc1ccc(N2C(=O)C(Cl)=C(N3CCCC3)C2=O)cc1`, for which the inhibition is 19.5% (inactive). Turning to `O=C(CSc1nnc(SCc2ccccc2)s1)N/N=C/c1c[nH]c2ccccc12`, the inhibition is 44.7% (inactive).

On to `O=C1/C(=C/c2cccc(Br)c2)SC(=S)N1/N=C/c1cc([N+](=O)[O-])ccc1O`, for which the inhibition was -2.1% (inactive). In the case of `O=C(CSc1nnc(-c2ccccc2O)o1)Oc1ccc(Br)cc1`, the inhibition is 3% (inactive). Still for that read-out and setting: the figure for `O=C1OC(c2ccc(F)cc2)=C/C1=C\c1ccc(O)cc1` is -0.4% (inactive). For the molecule `COc1cc(/C=C2\SC(N)=NC2=O)ccc1OCC(=O)Nc1ccc(C)cc1`, the inhibition was 61.4% (active). Take `CC(=O)CC1(O)C(=O)Nc2ccccc21` (stereo unspecified): the inhibition was 33.4% (inactive). For `COc1cc(C2CC(=O)N3CN(Cc4ccco4)CSC3=C2C#N)ccc1OCc1ccccc1` (stereo unspecified), the inhibition was 84.8% (active).

For `N#Cc1c(N)sc2c1CCN(CCc1ccccc1)C2`, the inhibition is 3.3% (inactive). On to `O=S(=O)(NCc1ccccc1)NCc1ccccc1`, for which the inhibition was 0.7% (inactive). For the molecule `CCNC(=O)NC(=O)COC(=O)C1CSC2(C)CCC(=O)N12` (stereo unspecified), the inhibition was 3.1% (inactive). For `Nc1nc(N2CCN(c3ccccc3)CC2)n[nH]1`, the inhibition is -13.2% (inactive).

For `O=C(Nc1ccc(Cc2ccc(NC(=O)N3CCOCC3)cc2)cc1)N1CCOCC1`, the inhibition is 3.3% (inactive). For the molecule `O=C(CSc1cccc2cccnc12)Nc1ccccc1F`, the inhibition is 12.1% (inactive). Turning to `O=C(Nc1ccc(N2CCOCC2)cc1Cl)C1CCN(C(=O)OCc2ccccc2)CC1`, the inhibition is -2.8% (inactive).

As to `COc1cccc(C2CC(=O)N3CN(c4ccccc4F)CSC3=C2C#N)c1` (stereo unspecified), the inhibition is 75.5% (inactive). For the same molecule, the inhibition under setting [1] came to 31%.

As to `COC(=O)N/N=C/c1cc(N=Nc2ccccc2)ccc1O`, the inhibition was 23.6% (inactive). Same read-out and setting: the figure for `CCOC(=O)c1c(-c2ccccc2)oc2ccc(OC(C)=O)cc12` is 7.9% (inactive).

Turning to `OC1CNCc2cc3c(cc21)OCCO3` (stereo unspecified), the inhibition is -5.4% (inactive). Take `N#Cc1c(N)sc(=S)c2c1CCN(Cc1ccccc1)C2`: the inhibition is 52.4% (active). Turning to `COc1ccc(N(CC(=O)NCc2ccco2)S(C)(=O)=O)cc1`, the inhibition is 2.6% (inactive).

Consider `Cc1ccc(NC(=S)Nc2cccc3cnccc23)cc1`, for which the inhibition is 21.8% (inactive). With `Cc1cc(Cl)c(OCCOCCN2CCCCC2)c(Br)c1`, the inhibition is -0.3% (inactive). Consider `Cc1cc(C)nc(Nc2ncc(O)n2-c2ccc(C)c(Cl)c2)n1`, for which the inhibition was 6% (inactive). Consider `N#C/C(=C\c1ccc(C(=O)O)cc1)c1nc2sc3c(c2c(=O)[nH]1)CCCC3`, for which the inhibition is 73.5% (active).

Turning to `O=C(Nc1ccc2c(c1)OCO2)C1CC(=O)N(c2cccc(Cl)c2)C1` (stereo unspecified), the inhibition was -1.9% (inactive).

With `Cc1ncc(CO)c(/C=N/NC(=S)Nc2ccc(C(C)C)cc2)c1O`, the inhibition was 16.5% (inactive).

For `Cc1ccc(-c2nc(C=Nc3ccccc3)c(O)o2)cc1`, the inhibition is -6.2% (inactive). As to `Cc1ccc(NC(=O)c2cc(-c3ccc(C)c(C)c3O)n[nH]2)cc1C`, the inhibition was 12.1% (inactive). Still for that read-out and setting: the value for `COc1ccc(NC(=O)CCC(=O)N(Cc2ccc(OC)c(OC)c2)c2nccs2)cc1` was 6% (inactive); that for `O=Cc1cccn1-c1cccnc1` was 8.9% (inactive). As for `Cc1ccc(N=C2NC(=O)S/C2=C\c2ccco2)cc1`, the inhibition was 29.6% (inactive). Turning to `COc1cc(/C=C2\SC(=Nc3ccccc3)N(CCc3c[nH]c4ccccc34)C2=O)ccc1OC(C)C(=O)O` (stereo unspecified), the inhibition was 6.2% (inactive). Consider `O=C(NN1C(=O)C2CC=C(Cl)CC2C1=O)c1ccncc1` (stereo unspecified), for which the inhibition was 61.5% (active). With `Cn1cnnc1SCC(=O)Nc1sccc1C#N`, the inhibition is 2.2% (inactive). For the molecule `CC1Oc2ccccc2N(CC(=O)N2CCc3ccccc32)C1=O` (stereo unspecified), the inhibition is -10.9% (inactive). Regarding `COc1ccc(NC(=O)C2=C(C)NC(=O)NC2c2ccccc2[N+](=O)[O-])cc1` (stereo unspecified), the inhibition was -2.6% (inactive). With `CCCNC(=O)OC[C@H]1O[C@H](CCO/N=C/c2ccc(C(=O)N3[C@H](c4ccc(C)cc4)[C@@H](C)CC[C@H]3C(=O)OC)cc2)C=C[C@@H]1Oc1ccc(OC)cc1`, the inhibition was 6.9% (inactive). As to `Cc1c(C#N)c(O)[nH]c(=O)c1N=Nc1ccc(S(N)(=O)=O)cc1`, the inhibition was 1.4% (inactive). Take `O=S(=O)(NC1=NCCCCC1)c1ccccc1Cl`: the inhibition is 7.5% (inactive). Take `CCOCCn1c(=NC(=O)c2cc(Cl)sc2Cl)sc2cc(S(N)(=O)=O)ccc21`: the inhibition is 53.8% (active). For the molecule `COc1cccc2c(=O)c3cccc(N)c3[nH]c12`, the inhibition was 52.3% (active).

As to `Oc1ccccc1Cn1nnc2ccccc21`, the inhibition was 7.1% (inactive). On to `Clc1ccc(N=c2ssnc2Cl)nc1`, for which the inhibition was 38.2% (inactive).

For `CCc1ccc2nc(N(CCCN(C)C)C(=O)c3ccc(S(=O)(=O)N4CCCC4)cc3)sc2c1`, the inhibition was -0.7% (inactive). In the case of `O=C(CSc1nnc(-c2ccco2)n1-c1ccccc1)NCC1CCCO1` (stereo unspecified), the inhibition is 9.9% (inactive). Turning to `Cc1cc(C(=O)OCC(=O)Nc2cc(S(=O)(=O)N(C)C)ccc2C)c2ccccc2n1`, the inhibition is -2.8% (inactive). The same measure, in the same setting: the value for `CCn1c(SCC(=O)NNC(=O)c2ccc(C)cc2)nnc1C1CC1` was 7.6% (inactive). With `Cc1cc(C(=O)COc2cccnc2[N+](=O)[O-])c(C)n1Cc1cccs1`, the inhibition was 34% (inactive). As for `C=CC#CC1(O)CC(C)[N+](C)(C)CC1C` (stereo unspecified), the inhibition was 17.6% (inactive). Take `Fc1ccc(C2=Nc3cccc4cccc(c34)N2)cc1`: the inhibition is -8.3% (inactive). As for `CCN(CC)S(=O)(=O)c1ccc(C(=O)Nc2ccc3c(c2)OCO3)cc1`, the inhibition is 9.9% (inactive). For the molecule `CCC(C)/C(C)=N/NC(=O)CSc1nc2ccccc2[nH]1` (stereo unspecified), the inhibition is -5.4% (inactive). The same measure, in the same setting: the figure for `CCn1cc(C(=O)O)c(=O)c2cc(F)c(N/N=C/c3ccccc3)cc21` is 6.4% (inactive); for `COc1cc2c(cc1NC(=O)C(C)OC(=O)c1ccc(S(=O)(=O)Nc3ccccc3Cl)cc1)oc1ccccc12` (stereo unspecified) it is 56.6% (active). With `Clc1ccc2nnnc(-c3ccccc3)c2c1`, the inhibition was 8.1% (inactive).

Consider `O=C(COC(=O)c1cc(-c2ccco2)nc2ccccc12)NCc1ccccc1`, for which the inhibition was 25.4% (inactive). For `CS(=O)(=O)C1=NSC2=NC(=O)/C(=C\c3cccn3-c3ccc(Cl)cc3)C(=N)N21`, the inhibition is 24.5% (inactive).

For the molecule `Cc1cc(C)c2nc(NC(=O)c3cccc(S(=O)(=O)N4CCc5ccccc54)c3)sc2c1`, the inhibition is 6.3% (inactive). As to `COc1cc(C(=O)NCCC(=O)NCCCN2CCCCC2)cc(OC)c1OC`, the inhibition was -4% (inactive). `Cc1ccn2c(Nc3ccccc3)c(-c3ccccn3)nc2c1`: the inhibition was 21.1% (inactive). Regarding `Nc1c(C(=O)NCC2CCCO2)sc2nc3c(c(-c4ccco4)c12)CC/C3=C\c1ccco1` (stereo unspecified), the inhibition is 86.1% (active). In the case of `Cc1ccc(N=C2NC(=O)/C(=C\c3ccco3)S2)cc1`, the inhibition is 58.4% (inactive). Further, under setting [1], the inhibition came to 6.9%. For `CCOC(=O)C1=C(O)c2ccccc2C(=O)/C1=C\c1ccc(CC)cc1`, the inhibition is 54.8% (active). Consider `COC(=O)c1ccccc1NC(=O)COc1ccc(S(=O)(=O)N2CCCC2)cc1C`, for which the inhibition is 6.4% (inactive). Still for that read-out and setting: the value for `Cc1ccc(NC(=O)CCNS(=O)(=O)c2ccc3[nH]c(=O)oc3c2)c(C)c1` was -0.1% (inactive). Same read-out and setting: the value for `O=C(N/N=C/c1ccccc1)c1ccc(CN2C(=O)c3cccc4cccc2c34)cc1` was 36.4% (inactive); that for `O=C(OCc1cc(=O)n2c(n1)sc1ccccc12)c1cccc(O)c1` was 19.1% (inactive); that for `CC1(c2ccccc2)NC(=O)N(Cc2ccc([N+](=O)[O-])cc2)C1=O` (stereo unspecified) was -5.3% (inactive).

For `Cn1cc([N+](=O)[O-])c(C(=O)NCc2ccco2)n1`, the inhibition was -1.5% (inactive). On the same count and under the same terms, the figure for `O=C(O)c1cccc(NC(=O)c2ccc3c(c2)C(=O)N(c2cccc([N+](=O)[O-])c2)C3=O)c1` is 26.4% (inactive); for `Cc1ccc([N+](=O)[O-])cc1N` it is 0% (inactive). `CCCCc1cc(=O)oc2cc(OCC(=O)N3CCC(C(N)=O)CC3)ccc12`: the inhibition is 8.7% (inactive).

`O=C1c2ccccc2C(=O)N1c1ccc(-c2nc3ccccc3o2)cc1`: the inhibition is 67.9% (active). Consider `Cn1c(=S)[nH]c(=O)c2ncc(=O)[nH]c21`, for which the inhibition was -1.9% (inactive). On the same count and under the same terms, the value for `CC(C)CNc1nc(Oc2ccc(=O)[nH]n2)nc(N2CCOCC2)n1` was -12.9% (inactive); that for `CCOC(=O)c1sc(NC(=O)CCCCCN2C(=O)c3cccc4cccc(c34)C2=O)nc1C` was 52.5% (active). As to `O=C(Nc1ccc(Cl)cc1)Nc1nnc(-c2ccncc2)s1`, the inhibition was 14.4% (inactive).

As for `Cc1ccc(-c2csc(C3=C(O)CN(NC(=O)c4ccc([N+](=O)[O-])cc4)C3=N)n2)cc1`, the inhibition is 25.8% (inactive). Same read-out and setting: the figure for `CC1=CCC2C(=O)N(c3ccc(C)cc3)C(=O)C2C1` (stereo unspecified) is 6.6% (inactive). Take `O=C(c1csc2c1CCCC2)N1CCN(c2ccccc2)CC1`: the inhibition was -0.9% (inactive).

Turning to `CC1=CC(=O)c2c(O)ccc(O)c2C1=O`, the inhibition is 85.1% (active). For `CCOc1cc(C(=O)O)cc(Cl)c1OC`, the inhibition was 0.7% (inactive).

As usually defined, the inhibition is the drop in the measured response relative to a control, in per cent.
